# In PubChem BioAssay (NCATS):
# Results filed as inconclusive are left out. Values without a mark were called inactive. Active and inactive are the calls of the source. The call rests on the fitted dose curve; in most records, active means well fitted inhibition curve with a large enough effect; inconclusive means small, poorly fitted or top-dose-only effect; inactive means flat fitted curve, though single readings scatter.
# Target: Calcium and integrin-binding protein 1 (Homo sapiens) (UniProt Q99828)
# Assay: Primary qHTS for Identification of Calcium Integrin Binding Protein 1 (CIB1) Competitor (AID 1508620);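 further: GST tagged CIB1 binding a fluorescein labelled alphaIIb integrin peptide tracer; top concentration of the series differs between compounds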
# Conditions: CIB1-GST / FITC-alphaIIb peptide fluorescence polarization; series mostly up to 114 µM; activity change, negative = inhibition: at the top concentration
# In short: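 Fluorescence polarization competition: CIB1-GST (1 uM final) preincubated with compound 15 min at room temperature, then FITC-labeled alphaIIb peptide (100 nM final) added for another 15 min. Polarization read at Ex 480/Em 540.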
# On the % scale 0 is the no-effect control and ±100 the full control effect.
# Chain of Calcium and integrin-binding protein 1 (Homo sapiens) (Q99828 whole entry, looked up): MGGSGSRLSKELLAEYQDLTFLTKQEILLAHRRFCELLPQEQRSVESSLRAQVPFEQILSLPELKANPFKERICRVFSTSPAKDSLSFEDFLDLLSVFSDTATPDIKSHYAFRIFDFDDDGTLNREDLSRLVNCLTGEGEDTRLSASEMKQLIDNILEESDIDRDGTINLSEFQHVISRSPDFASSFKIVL
SMILES,"activity change, negative = inhibition",Potency
CC(=O)O[C@@H]1CC[C@@]2(C)[C@H](CC[C@@H]3[C@@H]2C[C@H](OC(C)=O)[C@]2(C)[C@@H](C(C)=O)CC[C@@H]32)C1,1.76%,–
CN(C)CCOC(C)(c1ccccc1)c1ccc(Cl)cc1 (centres undefined),1.93%,–
CC[C@@H]1C[C@]1(NC(=O)[C@@H]1C[C@@H]2CN1C(=O)[C@H](C(C)(C)C)NC(=O)OCC(C)(C)CCCCc1cccc3c1CN(C3)C(=O)O2)C(=O)NS(=O)(=O)C1CC1,-4.47%,–
O=C1COc2nccc(-c3ccccc3F)c2CN1Cc1cc(C(F)(F)F)cc(C(F)(F)F)c1,1.74%,–
C=C1/C(=C/C=C2\CCC[C@@]3(C)C2CCC3[C@H](C)/C=C/[C@@H](O)C2CC2)C[C@@H](O)C[C@@H]1O (some centres undefined),-1.17%,–
CC(C)(C)NC(=O)[C@H]1CC[C@H]2[C@@H]3CC[C@H]4NC(=O)CC[C@]4(C)[C@H]3CC[C@]12C,1.32%,–
CC(=O)O[C@H]1CC2C(COC(=O)CC(C)C)=CO[C@@H](OC(=O)CC(C)C)C2[C@]12CO2 (some centres undefined),-9.83% [at 57.7 µM],–
C=C1C(OC2OC(CO)C(O)C(O)C2O)CC2C(C)(C)C(O)CCC2(C)C1CC/C(C)=C\COC(=O)CC(=O)O (centres undefined),3.79% [at 30.2 µM],–
CC(C)(F)CC(NC(c1ccc(-c2ccc(S(C)(=O)=O)cc2)cc1)C(F)(F)F)C(=O)NC1(C#N)CC1 (centres undefined),3.22%,–
COC1=CC(=O)C[C@@H](C)[C@@]12Oc1c(Cl)c(OC)cc(OC)c1C2=O,4.71% [at 57.7 µM],–
Cc1cn(CCN2CCN(c3ccccc3-c3cc(C#N)cc(C(=O)NCCCN4CCCC4)c3)CC2)c2ccccc12,–,inactive
CC12CCC(OC3OC(CO)C(O)C(O)C3OC3OC(CO)C(O)C(O)C3O)CC1CCC1C2CCC2(C)/C(=C3/COC(=O)C3)CCC12O (centres undefined),-0.898% [at 30.2 µM],–
CC(=O)OC1C(OC(=O)c2ccccc2)C2C(C)(C)CCC(OC(C)=O)C2(C)C23CCC(C)(C2)C(=O)CC13 (centres undefined),3.8% [at 57.7 µM],–
C/C=C(\C)C(=O)O[C@@H]1[C@@H](C)[C@]2(O)[C@@H]3C=C(C)C(=O)[C@H]3CC(CO)=C[C@H]2C2C(C)(C)[C@@]21OC(=O)C(C)CC (some centres undefined),3.1% [at 57.7 µM],–
COc1c2c(nc3occc13)C(CC=C(C)C)(OC)C(O)CC2 (centres undefined),2.18% [at 57.7 µM],–
CC1=C(C(=O)Nc2cc(Cl)ccc2Cl)C(c2ccco2)C2=C(CCCC2=O)N1 (centres undefined),1.52%,–
Cc1cc2c(c(=O)o1)C=C1CC[C@H]([C@H](C)Cn3cnc(=N)c4[nH]cnc43)C[C@@H]1O2,8.94%,–
CNCCC(c1cccs1)c1ccc(O)c2ccccc12 (centres undefined),-0.308%,–
CC1(CO)CC(O)[C@]2(C(=O)O)CCC34CC3(C=CC3[C@]5(C)C(CC[C@]34C)C(C)(CO)[C@@H](O)[C@H](O)[C@@H]5O)C2C1 (some centres undefined),1.18% [at 57.7 µM],–
N#Cc1ccc(-c2ccc(S(=O)(=O)Nc3cccc(N)n3)cc2)cc1,7.37%,–
CC(C)(C)c1ccc(NC(=O)N2CCN(c3ncccc3Cl)CC2)cc1,3.66%,–
CN(C)C(CCOc1cccc2ccccc12)c1ccccc1 (centres undefined),6.68%,–
Cc1cccc(N2CCN(C(=O)c3cc(S(=O)(=O)N(C)C)ccc3N3CCCC3)CC2)c1C,-1.97%,–
CC(C)C[C@H](C(=O)O)c1cc(-c2ccc(C(F)(F)F)cc2)cc(-c2ccc(C(F)(F)F)cc2)c1,6.58%,–
